Test results as given in PubChem BioAssay (EPA / NIEHS).
Active and inactive are the calls of the source. The calls were made as follows: active = hit-call score of the fitted dose curve at least 0.9, where 1 is the maximum; inactive = score below 0.9.

Assays:
[1] = read-out: Interleukin-8 (IL8), CXCL8 (gene 3576); test: BSK_CASM3C_IL8: BioMAP Diversity Plus: CASM3C Assay for Interleukin-8 (IL8) Biomarker Activity (AID 2283042); conditions: primary human coronary artery smooth muscle cells; actives raise or lower the signal;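 also: IL-8 protein level quantified by ELISA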
[2] = read-out: Human Leukocyte Antigen - DR isotype (HLADR), HLA-DRA (gene 3122); test: BSK_CASM3C_HLADR: BioMAP Diversity Plus: CASM3C Assay for Human Leukocyte Antigen - DR isotype (HLADR) Biomarker Activity (AID 2283043); conditions: primary human coronary artery smooth muscle cells; actives raise or lower the signal;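 also: cell-surface HLA-DR protein level quantified by ELISA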
[3] = read-out: Macrophage colony-stimulating factor (MCSF), CSF1 (gene 1435); test: BSK_CASM3C_MCSF: BioMAP Diversity Plus: CASM3C Assay for Macrophage colony-stimulating factor (MCSF) Biomarker Activity (AID 2283044); conditions: primary human coronary artery smooth muscle cells; actives raise or lower the signal;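 also: M-CSF protein amount quantified by ELISA after 24 h exposure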
[4] = read-out: Low-density lipoprotein receptor (LDLR), LDLR (gene 3949); test: BSK_CASM3C_LDLR: BioMAP Diversity Plus: CASM3C Assay for Low-density lipoprotein receptor (LDLR) Biomarker Activity (AID 2283045); conditions: primary human coronary artery smooth muscle cells; actives raise or lower the signal;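 also: LDLR protein level on the cell surface quantified by ELISA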
[5] = read-out: Monocyte Chemoattractant Protein-1 (MCP1), CCL2 (gene 6347); test: BSK_CASM3C_MCP1: BioMAP Diversity Plus: CASM3C Assay for Monocyte Chemoattractant Protein-1 (MCP1) Biomarker Activity (AID 2283046); conditions: primary human coronary artery smooth muscle cells; actives raise or lower the signal;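 also: MCP-1 level quantified by ELISA 24 h after dosing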
[6] = BSK_CASM3C_Proliferation: Cell Proliferation Assessment in the BioMAP Diversity Plus: CASM3C Assay (AID 2283047); conditions: primary human coronary artery smooth muscle cells;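 also: sulforhodamine B total protein stain as relative cell number at 560 nm; sub-confluent cells exposed 48 h before staining; fitted both ways against DMSO so gain or loss of cell number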
[7] = read-out: Monokine induced gamma interferon (MIG), CXCL9 (gene 4283); test: BSK_CASM3C_MIG: BioMAP Diversity Plus: CASM3C Assay for Monokine induced gamma interferon (MIG) Biomarker Activity (AID 2283048); conditions: primary human coronary artery smooth muscle cells; actives raise or lower the signal;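 also: MIG protein level measured by ELISA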
[8] = read-out: serum amyloid A (SAA), SAA1 (gene 6288); test: BSK_CASM3C_SAA: BioMAP Diversity Plus: CASM3C Assay for serum amyloid A (SAA) Biomarker Activity (AID 2283049); conditions: primary human coronary artery smooth muscle cells; actives raise or lower the signal;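 also: SAA protein level quantified by ELISA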
[9] = BSK_CASM3C_SRB: Viability Assessment in the BioMAP Diversity Plus: CASM3C Assay (AID 2283050); conditions: primary human coronary artery smooth muscle cells;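 also: total protein by SRB staining as cytotoxicity measure in parallel cultures; cells exposed to compound for 24 h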
[10] = read-out: Thrombomodulin, THBD (gene 7056); test: BSK_CASM3C_Thrombomodulin: BioMAP Diversity Plus: CASM3C Assay for Thrombomodulin Biomarker Activity (AID 2283051); conditions: primary human coronary artery smooth muscle cells; actives raise or lower the signal;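 also: thrombomodulin protein level measured by ELISA 24 h after dosing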

SMILES	outcome [1]	outcome [2]	outcome [3]	outcome [4]	outcome [5]	outcome [6]	outcome [7]	outcome [8]	outcome [9]	outcome [10]	AC50 [6]	AC50 [10]	AC50 [2]	AC50 [3]	AC50 [5]	AC50 [7]	AC50 [8]	AC50 [9]
CC(C)OC(=O)Nc1cccc(Cl)c1	inactive	inactive	inactive	inactive	inactive	inactive	inactive	inactive	inactive	inactive	–	–	–	–	–	–	–	–
COc1cc(OC)nc(NC(=O)NS(=O)(=O)c2cc(NC=O)ccc2C(=O)N(C)C)n1	inactive	inactive	inactive	inactive	inactive	inactive	inactive	inactive	inactive	inactive	–	–	–	–	–	–	–	–
CC(C)N(C(=O)COc1nnc(C(F)(F)F)s1)c1ccc(F)cc1	inactive	inactive	inactive	inactive	inactive	inactive	inactive	inactive	inactive	inactive	–	–	–	–	–	–	–	–
CN1CSC(=S)N(C)C1	inactive	inactive	–	inactive	inactive	–	inactive	inactive	inactive	inactive	14.5 µM (active)	–	–	–	–	–	–	–
Clc1ccccc1-c1nnc(-c2ccccc2Cl)nn1	inactive	inactive	inactive	inactive	inactive	–	inactive	inactive	inactive	inactive	–	–	–	–	–	–	–	–
CCOC1Oc2ccc(OS(C)(=O)=O)cc2C1(C)C (stereo not drawn)	inactive	inactive	inactive	inactive	inactive	inactive	inactive	inactive	inactive	inactive	–	–	–	–	–	–	–	–
COc1nn(CSP(=S)(OC)OC)c(=O)s1	inactive	inactive	inactive	inactive	inactive	inactive	inactive	inactive	inactive	inactive	–	–	–	–	–	–	–	–
Cc1cc(C)nc(NC(=O)NS(=O)(=O)c2ccccc2C(=O)OC2COC2)n1	inactive	inactive	inactive	inactive	inactive	inactive	inactive	inactive	inactive	inactive	–	–	–	–	–	–	–	–
C#CCN1C(=O)COc2cc(F)c(N3C(=O)C4=C(CCCC4)C3=O)cc21	inactive	inactive	inactive	inactive	inactive	inactive	inactive	inactive	inactive	inactive	–	–	–	–	–	–	–	–
Cc1[nH]c(=O)n(C(C)(C)C)c(=O)c1Cl	inactive	inactive	inactive	inactive	inactive	inactive	inactive	inactive	inactive	inactive	–	–	–	–	–	–	–	–
O=[N+]([O-])c1c(Cl)c(Cl)c(Cl)c(Cl)c1Cl	inactive	inactive	inactive	inactive	inactive	inactive	inactive	inactive	inactive	–	–	24.8 µM (active)	–	–	–	–	–	–
CNC(=O)Oc1cccc(N=CN(C)C)c1	inactive	inactive	inactive	inactive	inactive	inactive	inactive	inactive	inactive	inactive	–	–	–	–	–	–	–	–
CNC(=O)CSP(=S)(OC)OC	inactive	inactive	inactive	inactive	inactive	inactive	inactive	inactive	inactive	inactive	–	–	–	–	–	–	–	–
CCOc1nc(NC)nc(NC(=O)NS(=O)(=O)c2ccccc2C(=O)OC)n1	inactive	inactive	inactive	inactive	inactive	inactive	inactive	inactive	inactive	inactive	–	–	–	–	–	–	–	–
CCN(CC)C(=O)SCc1ccc(Cl)cc1	inactive	inactive	inactive	inactive	inactive	–	inactive	inactive	inactive	inactive	16.4 µM (active)	–	–	–	–	–	–	–
CCC(C)(NC(=O)c1cc(Cl)c(C)c(Cl)c1)C(=O)CCl (stereo not drawn)	inactive	–	–	inactive	–	–	–	–	–	inactive	18.5 µM (active)	–	17.7 µM (active)	25.2 µM (active)	22.9 µM (active)	17.5 µM (active)	14.4 µM (active)	23.4 µM (active)
CNC(=O)Oc1ccccc1OC(C)C	inactive	inactive	inactive	inactive	inactive	inactive	inactive	inactive	inactive	inactive	–	–	–	–	–	–	–	–
CNC(=O)/C=C(\C)OP(=O)(OC)OC	inactive	inactive	inactive	inactive	inactive	inactive	inactive	inactive	inactive	inactive	–	–	–	–	–	–	–	–
C[C@H]1[C@H](c2ccc(Cl)cc2)SC(=O)N1C(=O)NC1CCCCC1	inactive	inactive	inactive	inactive	inactive	–	inactive	inactive	inactive	–	20 µM (active)	14.9 µM (active)	–	–	–	–	–	–
